Sampled rows, rich in hits. Any-hit rate of the full collection: about 12%.
G9a block – G9a (human) methyltransferase inhibition; Q96KQ7; G9a H3K9 monomethylation, AlphaScreen, 2 h; Potency, µM (titrated, usually from 102 µM), most hits filed as inhibitors; 350,000 tested, 8.8% active; further: nearly all actives have a fitted effect of over 75% in size
Target sequence (Q96KQ7 913-1193 limits assumed): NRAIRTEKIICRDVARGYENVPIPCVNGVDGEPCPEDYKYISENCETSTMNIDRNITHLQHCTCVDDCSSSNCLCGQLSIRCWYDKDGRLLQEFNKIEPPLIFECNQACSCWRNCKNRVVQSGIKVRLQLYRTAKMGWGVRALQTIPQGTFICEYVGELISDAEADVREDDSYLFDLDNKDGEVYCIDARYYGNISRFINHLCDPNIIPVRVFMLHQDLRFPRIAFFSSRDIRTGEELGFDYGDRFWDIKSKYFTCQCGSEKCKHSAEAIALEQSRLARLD
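Quantitative HTS format: methyltransferase activity on a biotin-tagged H3K9 peptide is measured by AlphaScreen, using a rabbit anti-monomethyl-H3K9 antibody with streptavidin donor and anti-IgG acceptor beads. Final levels are 20 nM enzyme, 500 nM peptide, 20 uM SAM; 2 h RT.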
HP1b chromo inh – HP1-beta chromodomain-methylated histone interaction inhibition. AlphaScreen HP1-beta / biotin-H3K9me3 peptide binding. Potency, µM (doses to about 114 µM), usual class: inhibitors. 390,000 tested, 0.56% active; further: nearly all actives have a fitted effect of over 70% in size
Target sequence (P83916 whole entry, looked up): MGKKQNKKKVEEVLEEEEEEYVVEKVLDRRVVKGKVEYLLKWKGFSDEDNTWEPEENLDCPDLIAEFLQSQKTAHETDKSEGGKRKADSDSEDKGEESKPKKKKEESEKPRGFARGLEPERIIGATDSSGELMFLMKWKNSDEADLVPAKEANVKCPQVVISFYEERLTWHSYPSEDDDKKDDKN
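Compound inhibition of the preformed complex between 50 nM HP1-beta and 50 nM biotinylated H3K9me3 peptide was read by AlphaScreen. Buffer was PBS pH 7.4 with 0.01% Tween-20. Incubations ran 30 min at room temperature, with 10 ug/mL donor/acceptor beads.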
PLK1 PBD block – blocks phosphopeptide binding to human PLK1 polo-box domain | P53350 | Plk1 PBD binding of FITC phosphopeptide, fluorescence polarization | Potency, µM, usual class: inhibitors | 360,000 tested, 2.8% active; further: series mostly up to about 57 µM; nearly all actives have a fitted effect of over 65% in size
PI5P4K alpha inh – blocks human PI5P4K alpha kinase activity; max response, %; PI5P4Kalpha enzyme, ADP-Glo luminescence, 60 min; stronger effect = lower value; AID 652105; 330,000 tested, 1.2% active; P48426; active means max response of -50% or lower; inconclusive means between -30% and -50%; inactive means -30% or higher; further: value at the top dose of about 77 µM
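PI5P4Kalpha ADP-Glo assay; 5 microM ATP final; 60 min RT reaction; HEPES pH 7.4/EGTA/CHAPS, 5% DMSO; controls lacking substrate or enzyme; luminescent end-point.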
BAZ2B block – blocks human BAZ2B; Q9UIF8; AlphaScreen BAZ2B-H3K14Ac peptide displacement; Potency, µM (titrated, usually from 114 µM), most hits filed as inhibitors; 360,000 tested, 4.4% active; AID 504333; further: nearly all actives have a fitted effect of over 60% in size
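Complex of BAZ2B and biotin-H3K14Ac (50 nM apiece) forms over 30 min at RT, then faces library compounds up to 110 uM for another 30 min; AlphaScreen beads added, 20 min dark incubation, luminescence read.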
JMJD2A Tudor inh – blocks the human JMJD2A Tudor domain; AlphaScreen JMJD2A-Tudor / H3K4me3 peptide binding; AID 504339; Potency, µM (top dose mostly 114 µM), most hits filed as inhibitors; 390,000 tested, 4.4% active; further: nearly all actives have a fitted effect of over 50% in size
A number is an active result; i = inactive; ? = inconclusive; nt = no result shown; [ ] = dose if it differs, or a comment. Unless noted, the call rests on the fitted dose curve; in most records, active means well fitted curve in the direction sought with a large enough effect; inconclusive means small, poorly fitted or top-dose-only effect, or another doubt; inactive means no such curve, though single readings can be large; an effect the other way counts as inactive or inconclusive.

SMILES	G9a block	HP1b chromo inh	PLK1 PBD block	PI5P4K alpha inh	BAZ2B block	JMJD2A Tudor inh
O=C(CCCn1c(=O)c2sccc2n(Cc2c(F)cccc2Cl)c1=O)NCc1ccccc1	i	i	nt	nt	i	i
COc1ccc(-c2[nH]c(-c3ccccc3)nc2SCC(=O)Nc2ccc3c(c2)OCCO3)cc1	?	i	nt	nt	?	?
Brc1ccccc1-c1nnc2sc(-c3ccc4c(c3)OCCO4)nn12	i[12.7 µM]	i	i	nt	i	i
CCN1CCc2c(sc(NC(=O)c3ccc4ccccc4c3)c2C(N)=O)C1	i	nt	nt	nt	i	nt
N#C/C(=C\c1ccncc1)C(N)=O	i	i	i	i	i	i
Cc1cccc(NNC(=S)Nc2c(C)cccc2C)c1	45µM	i	i	i	14µM	14µM
COc1ccccc1NCC(O)COc1ccc(C(C)(C)C)cc1 (stereo unspecified)	7.94µM	20µM	i	i	22.4µM	2.82µM
CCOC(=O)c1nc(N)c(C(=O)OCC)[nH]1	i	i	10.6µM	?	i	i[11.4 µM]
c1ccc(-c2nnc(CN3CCCc4ccccc43)o2)cc1	?	i	i	i	?	i[11.4 µM]
CCCCN(C)C(=O)C1CCN(Cc2cccnc2)CC1	14µM	?	i	i	79µM	28µM
O=C(/C=C/c1ccccc1)NNc1ccc(Cl)cc1	8.9µM	i	i	i	?	i
COc1ccc(C(c2oc(CO)cc(=O)c2O)c2oc(CO)cc(=O)c2O)cc1OC	20µM	i	i	i	50.1µM	?
COC(=O)c1ccc(C2/C(=C(/O)c3ccc4c(c3)CC(C)O4)C(=O)C(=O)N2Cc2ccncc2)cc1 (stereo unspecified)	45µM	i	i	i	?	i
Cc1ccc(OCc2nnc(SCc3nc4ccccc4[nH]3)n2Cc2ccco2)cc1	14µM	i	i	i	?	?
Cc1nc2sc(C(N)=O)c(N)c2c2c1CCCC2	?	i	i	i	i	i
COc1ccc(NC(=O)N2CCC(n3nnc4cc(C)ccc43)CC2)cc1	i	i	i	i	i	i
COc1ccccc1NC(=O)CSc1nnc(Cc2cccs2)n1C	i	i	i	i	i	i
O=C(Nc1ccc(F)cc1Cl)c1cnc(N2CCOCC2)c2ccccc12	i	i	nt	nt	i	i
CCn1c(CSc2nnc(-c3ccoc3C)n2C)nc2cc(S(=O)(=O)N(C)C)ccc21	50µM	i	i	i	i	i
COc1ccc(CNc2nc(NCc3ccc(OC)cc3)n(C(=O)c3ccncc3)n2)cc1	nt	i	i	i	?	?
C=C(CO)C1Cc2cc(C(C)=O)ccc2O1 (stereo unspecified)	i[12.7 µM]	i	i	i	79µM	?
O=C(O)c1cc(-c2ccc(/C=C3\NC(=O)N(c4ccccc4)C3=O)o2)ccc1Cl	45µM	i	?	?	79µM	56µM
Cc1ccccc1OCC(=O)N/N=C/c1ccco1	i[0.501 µM]	i	i	i	?	i
CSc1ccccc1NC(=O)CN(C)CC(=O)Nc1ccccc1C(F)(F)F	i	i	i	i	i	i
CNC(=O)Cn1nc(-c2ccc(C)cc2)c2ccccc2c1=O	i	i	12µM	i	i	?
SMILES	G9a block	HP1b chromo inh	PLK1 PBD block	PI5P4K alpha inh	BAZ2B block	JMJD2A Tudor inh
CCn1c2ccccc2c2cc(NC(=O)CN(C)CC(=O)Nc3ccc(N4CCOCC4)cc3)ccc21	40µM	i	i	i	28µM	?
Cc1ccc[n+](CC(=O)Nc2c(Cl)cc(Cl)cc2Cl)c1	i	i	i	i	i	i
CCCCC(=O)NC(c1ccccc1)c1ccc2cccnc2c1O (stereo unspecified)	i	i	i	i	40µM	i
Cc1nc2ncccn2c1-c1csc(NCc2ccco2)n1	?	i	?	i	?	i
O=S(=O)(NC(=S)c1ccccc1)c1ccc(Cl)cc1	?	i	15µM	i	i	i
CCOC(=O)/C=C(C)/C=C/C=C(C)/C=C/c1c(C)cc(OC)c(C)c1C	i[12.7 µM]	nt	nt	nt	nt	nt
OCCN(CC#CC(O)(c1ccccc1)c1ccccc1)CCO	32µM	i	i	i	?	i
CN(Cc1ccccc1)C(=O)CN1C(=O)NC(C)(c2ccc(Cl)cc2)C1=O (stereo unspecified)	i	i	i	i	i	i

Screening data deposited in PubChem by National Center for Advancing Translational Sciences (NCATS).
